In assay [1] the target is Metallo-beta-lactamase type 2 (Klebsiella pneumoniae) (UniProt C7C422). Briefly: qHTS to identify inhibitors of the New Delhi Metallo-beta-lactamase (NDM): assay validation screen against the NCATS LOPAC Collection (AID 1794843). Further: on the % scale 0 is the no-effect control and ±100 the full control effect. The conditions noted are these: NDM-1 enzyme, nitrocefin hydrolysis, absorbance 485 nm; series mostly up to 38.4 µM. Summed up: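 Absorbance at 485 nm from nitrocefin turnover (50 uM solution added), read at plateau, gives the read-out. Compounds in DMSO were incubated first with 2 nM final NDM-1 in pH 7.0 HEPES buffer containing 1 uM ZnSO4 and 0.01% Tween20.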
Sequence of Metallo-beta-lactamase type 2 (Klebsiella pneumoniae) (C7C422 whole entry, looked up): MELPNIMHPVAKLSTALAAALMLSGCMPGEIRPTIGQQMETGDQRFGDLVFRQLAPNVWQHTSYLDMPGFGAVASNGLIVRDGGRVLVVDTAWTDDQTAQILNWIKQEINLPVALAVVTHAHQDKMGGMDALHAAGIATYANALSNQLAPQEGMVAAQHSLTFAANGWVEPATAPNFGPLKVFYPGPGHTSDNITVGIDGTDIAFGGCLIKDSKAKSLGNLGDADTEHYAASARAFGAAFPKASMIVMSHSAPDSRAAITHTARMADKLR

In assay [2] the target is Glutathione peroxidase 1 (Homo sapiens) (UniProt P07203). Put plainly: Primary qHTS Assay for Inhibitors of Recombinant Selenoprotein Glutathione Peroxidase 1 (GPX1) (AID 1845191). Further: nearly all actives have a fitted effect of over 65% in size. On activity, negative = inhibition: on the % scale 0 is the no-effect control and ±100 the full control effect. The conditions noted are these: recombinant GPX1, GR-coupled NADPH fluorescence, 15 min; series mostly up to 48.8 µM. The method, boiled down:
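NADPH consumption tracked by fluorescence at 340/450 nm between t=0 and t=15 min, room temperature. Final mix: 10 nM GPX1, 100 nM glutathione reductase, 1 mM GSH, 0.5 mM NADPH, 0.5 mM cumene hydroperoxide, 0.01% BSA; 30 min compound–enzyme preincubation.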
On the technique in general: Quantitative high-throughput screening tests each substance at several concentrations.

Assay [3] has as its target Phospholipid hydroperoxide glutathione peroxidase GPX4 (Homo sapiens) (UniProt P36969). Briefly: Primary qHTS Assay for Inhibitors of Recombinant Selenoprotein Glutathione Peroxidase 4 (GPX4) (AID 1845192). Further: nearly all actives have a fitted effect of over 65% in size. The note with it: recombinant GPX4, GR-coupled NADPH fluorescence, 15 min; series mostly up to 50 µM. Summed up: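 NADPH consumption followed by fluorescence at 340/450 nm, t=0 and after 15 min at room temperature. Reaction started with cumene hydroperoxide (0.5 mM final) after 30 min compound–GPX4 preincubation; final 200 nM GPX4, 100 nM GR, 1 mM GSH, 0.5 mM NADPH.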

A short description of assay [4]: qHTS profiling for inhibitors of Plasmodium falciparum proliferation (AID 504749). Further: nearly all actives have a fitted effect of over 60% in size. Further: potency means the concentration at half of the fitted maximal effect.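 On activity, negative = inhibition: 0% = DMSO vehicle and full inhibition = artemisinin control.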 The note with it: P. falciparum in erythrocytes, SYBR Green DNA, 72 h. Summed up:
(§1)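 SYBR Green fluorescence of parasite DNA, read after lysis and overnight dark incubation, measured growth over 72 h in erythrocyte culture at 0.3% parasitemia and 2.5% hematocrit. Data normalised to DMSO and 0.29 uM artemisinin, with plate-drift correction.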

A further assay has as its system 3D7. Described as above. The note with it: P. falciparum in erythrocytes, SYBR Green DNA, 72 h; series mostly up to 28.7 µM. Summed up: as §1
For the next assay, the system named is 7G8. The description is as above. The note with it: P. falciparum in erythrocytes, SYBR Green DNA, 72 h; series mostly up to 28.7 µM. The method, boiled down: as §1
The test system of the next assay is AA1029. The description is as above. The conditions noted are these: P. falciparum in erythrocytes, SYBR Green DNA, 72 h; series mostly up to 28.7 µM. Summed up:
as §1

Another assay concerns AS120. The assay is described as above. The note with it: P. falciparum in erythrocytes, SYBR Green DNA, 72 h; series mostly up to 28.7 µM. Summed up:
as §1

The next assay deals with ATS189. The assay is described as above. The conditions noted are these: P. falciparum in erythrocytes, SYBR Green DNA, 72 h; series mostly up to 28.7 µM. The method, boiled down:
as §1

The next assay has as its system ATS95. The description is as above. The conditions noted are these: P. falciparum in erythrocytes, SYBR Green DNA, 72 h; series mostly up to 28.7 µM. Summed up: as §1
The next assay concerns C2A. The description is as above. The conditions noted are these: P. falciparum in erythrocytes, SYBR Green DNA, 72 h; series mostly up to 28.7 µM. Summed up: as §1
A further assay relates to CP185. The description is as above. The conditions noted are these: P. falciparum in erythrocytes, SYBR Green DNA, 72 h; series mostly up to 28.7 µM. The method, boiled down: as §1
The subject of a further assay is CP191. The assay is described as above. The note with it: P. falciparum in erythrocytes, SYBR Green DNA, 72 h; series mostly up to 28.7 µM. Summed up: as §1
The subject of the next assay is CP192. The assay is described as above. The conditions noted are these: P. falciparum in erythrocytes, SYBR Green DNA, 72 h; series mostly up to 28.7 µM. The method, boiled down: as §1
A further assay deals with CP194. The description is as above. The conditions noted are these: P. falciparum in erythrocytes, SYBR Green DNA, 72 h; series mostly up to 28.7 µM. Summed up:
as §1

Assay [5] is described as follows: qHTS drug screen for cell cycle checkpoint inhibitors in PARPi-resistant BRCA-mutant ovarian cancer cell lines. (AID 1963452; calls by dose curve). The note with it: PEO1/OlaR viability, CellTiter-Glo luminescence, 96 h, stronger effect = lower value. Summed up:
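PEO1, PEO4 and PEO1/OlaR ovarian cancer cells, 600 per well, exposed 96 h at 37C to a dilution series. Viability read by CellTiter-Glo luminescence, normalized to DMSO and empty wells; activity summarized as Z-AUC.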

[6] abbreviates: at 28.7 µM (top of the series), parasite line A.
[7] abbreviates: at 28.7 µM (top of the series), parasite line B.

Molecules are shown by their SMILES. “And” between values parts separate entries of the source, which are not always exact repeats. Equal entries are not always repeated. Inconclusive results are not listed. The source made the active and inactive calls. Unless noted, the call rests on the fitted dose curve; in most records, active means well fitted curve in the direction sought with a large enough effect; inconclusive means small, poorly fitted or top-dose-only effect, or another doubt; inactive means no such curve, though single readings can be large; an effect the other way counts as inactive or inconclusive.

Sequence of Phospholipid hydroperoxide glutathione peroxidase GPX4 (Homo sapiens) (P36969 whole entry, looked up): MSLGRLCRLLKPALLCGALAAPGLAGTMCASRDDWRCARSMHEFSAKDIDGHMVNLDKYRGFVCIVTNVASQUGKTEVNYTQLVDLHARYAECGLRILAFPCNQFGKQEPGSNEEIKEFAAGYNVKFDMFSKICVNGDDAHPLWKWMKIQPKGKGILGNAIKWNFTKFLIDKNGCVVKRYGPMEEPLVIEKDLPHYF
Sequence of Glutathione peroxidase 1 (Homo sapiens) (P07203 whole entry, looked up): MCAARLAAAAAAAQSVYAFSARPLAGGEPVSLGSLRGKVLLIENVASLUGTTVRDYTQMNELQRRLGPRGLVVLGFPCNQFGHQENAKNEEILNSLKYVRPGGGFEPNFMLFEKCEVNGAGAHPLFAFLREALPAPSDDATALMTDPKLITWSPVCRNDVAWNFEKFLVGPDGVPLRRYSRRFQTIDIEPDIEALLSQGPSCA

As for `CC[N+](C)(C)c1cccc(O)c1`, the Potency entry (in assay [1]; in [2]; in the assay on 3D7; in the assay with 7G8; in the assay on AA1029; in the assay on AS120) was “inactive” each time. Further, the Potency result in the assay with ATS189, in the assay on ATS95, with C2A, with CP185, with CP191 and in the assay on CP192 was “inactive” each time. Besides, the Potency entry in the assay with CP194 was “inactive”. Also, in assay [3], the outcome was inactive. Besides, the activity, negative = inhibition was 14.2% (inactive) in assay [4] (at 12.8 µM (top of the series), parasite line A) and 8.4% (inactive) in assay [4] (at 12.8 µM (top of the series), parasite line B).

On to `CN(C(=O)CCCOc1ccc2[nH]c(=O)ccc2c1)C1CCCCC1`, for which the Potency result (in assay [1]; in assay [2]; in the assay on 3D7; in the assay on AA1029; in the assay on AS120; with ATS189) was “inactive” in each case. Besides, the Potency result in the assay on ATS95, with CP185, in the assay on CP191 and in the assay with CP192 was “inactive” throughout. Further, the outcome in assay [3] was inactive. For the same compound, the activity, negative = inhibition in assay [4] (setting [6]) is -9.28% (inactive); in assay [4] (setting [7]), 16% (inactive). For the same compound, the Potency with 7G8 was 11.2 µM (active).

For the compound `COc1ccc(CN(CCN(C)C)c2ccccn2)cc1`, the Potency result (in assay [1]; in assay [2]; with 3D7; in the assay on 7G8; with AS120; in the assay on ATS189) was “inactive” each time. For the same compound, the Potency entry with C2A, with CP185, with CP191 and in the assay on CP192 was “inactive” in each case. Also, in [3], the result was inactive. For the same compound, the activity, negative = inhibition in [4] (setting [6]) is -7.89% (inactive); in assay [4] (setting [7]) it was -2.95% (inactive).

Take `CCCCNc1c(C(=O)OCC)c(C)nc2c1cnn2CC`: the Potency result (in [1]; in assay [2]; in the assay on 3D7; with AA1029; in the assay with ATS189; in the assay with ATS95) was “inactive” each time. In addition, the Potency result with C2A, in the assay with CP185, in the assay with CP191, with CP192 and with CP194 was “inactive” each time. Further, the result in [3] was inactive. Further, the activity, negative = inhibition is 2.9% (inactive) in [4] (setting [6]) and -6.97% (inactive) in [4] (setting [7]).

For the compound `CN(C)CCN(Cc1cccs1)c1ccccn1`, the Potency entry (in assay [1]; in assay [2]; in the assay with 3D7; with CP191) was “inactive” throughout. For the same compound, in assay [3], the outcome was inactive. For the same compound, the activity, negative = inhibition is 5.46% (inactive) in assay [4] (setting [6]) and 6.28% (inactive) in assay [4] (setting [7]). In addition, the Potency in the assay on AA1029 was 10 µM (active); in the assay on AS120 it was 12.6 µM (active).

On to `CCCOc1ccccc1-c1nc2n[nH]nc2c(=O)[nH]1`, for which the Potency entry (in assay [1]; in assay [2]; in the assay on 3D7; in the assay with 7G8; with AA1029; in the assay with AS120) was “inactive” each time. Also, the Potency result with ATS189, in the assay with ATS95, in the assay with C2A, with CP185, in the assay on CP191 and in the assay with CP192 was “inactive” throughout. Moreover, in the assay on CP194, the Potency result was “inactive”. In addition, in assay [3], the outcome was inactive. Also, the activity, negative = inhibition in assay [4] (setting [6]) was -3.13% (inactive); in assay [4] (setting [7]), 3.38% (inactive).

As for `COCCOC(=O)C1=C(C)NC(C)=C(C(=O)OC(C)C)C1c1cccc([N+](=O)[O-])c1` (stereo not drawn), the Potency result (in assay [1]; in assay [2]; with C2A) was “inactive” in each case. For the same compound, the outcome in assay [3] was inactive. Moreover, the Potency is 11.2 µM (active) in the assay with 7G8 and 7.94 µM (active) with AS120.

As for `CN(C)CCCN1c2ccccc2Sc2ccc(C(F)(F)F)cc21`, the Potency entry (in assay [1]; in assay [2]; in the assay with ATS95; in the assay with C2A; in the assay on CP192) was “inactive” throughout. The outcome in assay [3] was inactive. The Potency with 7G8 is 5.01 µM (active).

For `NC(=O)c1ncn([C@@H]2O[C@H](CO)[C@@H](O)[C@H]2O)c1O`, the Potency entry (in [1]; in assay [2]; in the assay with 3D7; in the assay on 7G8; with AA1029; in the assay with AS120) was “inactive” in each case. Besides, the Potency result in the assay on ATS189, in the assay with ATS95, in the assay with C2A, in the assay with CP185, with CP191 and with CP192 was “inactive” each time. In addition, the Potency result with CP194 was “inactive”. For the same compound, the Z-AUC in [5] was 1.15 (inactive) and 0.284 (inactive); in [5] (measured here: PEO1 parental Z-AUC) it was 0.935 and 0.686; in assay [5] (measured here: PEO4 Z-AUC), 1.08 and 0.519. For the same compound, the activity, negative = inhibition in assay [4] (setting [6]) was 9.25% (inactive); in assay [4] (setting [7]), 1.87% (inactive).

Values taken from PubChem BioAssay (NCATS).
